# Test results as given in PubChem BioAssay AID1347150 (National Center for Advancing Translational Sciences (NCATS), 2019).
# Inconclusive results are not listed. Activity calls are given as the source filed them. Calls come from the whole dose curve; as a rule, active = well fitted curve in the direction sought with a large enough effect; inconclusive = small, poorly fitted or top-dose-only effect, or another doubt; inactive = no such curve, though single readings can be large or run the other way. Numbered stars: 1 amine (or outer) side, 2 acyl side, 3 side chain; on linkers, the order of the positions; unused ones are H or OH. Bridge positions count the residues as written; N and C are the ends. Square brackets hold non-standard residues; d marks the D form. Peptide text beside a SMILES is read from it. I, II: the chains in the order shown. ξ: configuration not given here. Actinocin(9to1) = Cc1c2oc3c(C)ccc(C(=O)[*:1])c3nc-2c(C(=O)[*:2])c(N)c1=O; aThr = C[C@H](O)[C@H](N)C(=O)O; NMeV = CN[C@H](C(=O)O)C(C)C; ξNMeV = CNC(C(=O)O)C(C)C; ξV = CC(C)C(N)C(=O)O; Sar = CNCC(=O)O
# Tested on: Zika virus NS2B-NS3 protease (linked)
# Test: Optimization screen NINDS AMC qHTS for Zika virus inhibitors: Linked NS2B-NS3 protease assay
# Conditions: recombinant linked NS2B-NS3 protease, AMC fluorogenic substrate; series mostly up to 52.5 µM; activity change, negative = inhibition: at the top concentration
# Excerpt: Avindra Nath, Ph.D., National Institute of Neurological Disorders and Stroke (NINDS), Bethesda, MD
# Radhakrishnan Padmanabhan, Ph.D., Georgetown University (GU), Washington D.C.
# Zika Virus causes congenital defects, including microcephaly and is associated with Guillain-Barre syndrome, eningoencephalitis and myelitis in infected adult. […] Using a target-based approach, we hope to establish a screening paradigm to uncover novel, cell-active NS2B-NS3 protease (Zika Virus) specific inhibitors from NCATS' collection of small molecules using qHTS.
# Four assay panel was created to identify potential Zika Virus inhibitors. Namely, (1) GU unlinked NS2B-NS3 AMC tagged protease qHTS, (2) GU unlinked NS2B-NS3 Rhodamine tagged protease qHTS, (3) NINDS linked NS2B-NS3 AMC tagged protease qHTS, (4) NINDS linked NS2B-NS3 Rhodamine tagged protease qHTS. Active compounds were re-acquired and re-screened to confirm inhibition. Inhibitors were further screened against various confirmatory and counterscreens in dose response format.
# Early Translation Branch (ETB)
# National Center for Advancing Translational Sciences (NCATS), Rockville, MD
# National Institute of Health (NIH), Bethesda, Maryland
# For the linked assay, Nath lab (NINDS) provided the purified linked NS2B-NS3 protease which is consists of hydrophilic domain of NS2B linked to the NS3 protease domain by a flexible (-GGGGSGGGG-) linker. Control compound aprotinin is obtained from Thermo Scientific (#78432; Waltham, Massachusetts). NS2B-NS3 AMC substrate (Bz-Nle-Lys-Arg-Arg-AMC; Nle-KRR-AMC) purchased from Bachem (#I-1995; Torrance, CA). Ac-VKTGKR-AMC purchased from Genscript or Bachem, Ac-FAAGKR-AMC purchased from Genscript, Ac-GLVKRR-AMC purchased from Genscript, Ac-LKKR-AMC purchased from Genscript.
# NINDS AMC linked NS2B-NS3 protease qHTS protocol:
# Briefly, 3 microL of Zika virus linked NS2B-NS3 protease (1 nM for linked final concentration), in assay buffer (10 mM Tris-HCl pH 8.0 with 0.01% Tween 20) was dispensed into a 1,536-well solid-bottom black plate (Greiner Bio One, Monroe, NC). Twenty-three nL of compounds (final concentration range 7.28 nM to 114 microM) or control Aprotinin (final concentration range 3.47 nM to 114 microM) were transferred via Wako Pin-tool (Wako Automation, Richmond, VA). Samples were incubated (room temperature, protected from light) for 15 minutes followed by a 1 microL AMC substrate addition of (final concentration of 10 microM; Km = 18.3 µM). Plates were then read immediately on a ViewLux High-throughput CCD imager (PerkinElmer, Waltham, MA) equipped with standard UV fluorescence optics (340(30) nm excitation, 450(20) nm emission) then incubated (room temperature, protected from light) for 15 minutes (~20% conversion). The change in fluorescence intensity over the 15-minute reaction period was normalized against no-inhibitor and no-enzyme controls and the resulting percent inhibition data were fitted to a 4-parameter Hill equation. Aprotinin was used as the intraplate control.
SMILES,"activity change, negative = inhibition",Potency
OC(c1cc(C(F)(F)F)nc2c(C(F)(F)F)cccc12)C1CCCCN1 (stereo not given),9.63% (inactive),–
CC(C)(C)CC(C)(C)c1ccc(OCCOCC[N+](C)(C)Cc2ccccc2)cc1,–,inactive
CC(=O)Nc1ccc([C@H](C)C(=O)Nc2ncc(C(C)C)s2)cc1,7.38% (inactive),–
CO[C@H]1C[C@@H](O[C@@H]2/C(C)=C/C[C@@H]3C[C@@H](C[C@]4(CC[C@H](C)[C@@H](C5CCCCC5)O4)O3)OC(=O)[C@@H]3C=C(C)/C(=N/O)[C@H]4OC/C(=C\C=C\[C@@H]2C)[C@]43O)O[C@@H](C)[C@H]1O,-44.5% (inactive),–
CCC(CC)(NC(=O)C(C)C)C(=O)N[C@@H](CCCN=C(N)N)C(=O)NC1(C(=O)NC(c2ccc(F)cc2)c2ccc(F)cc2)CCCC1,14.4% (inactive),–
Cc1nc(Nc2ncc(C(=O)Nc3c(C)cccc3Cl)s2)cc(N2CCN(CCO)CC2)n1,–,355 µM (active)
CC(C)C[C@H](NC(=O)[C@H](Cc1ccccc1)NC(=O)c1cnccn1)B(O)O,7.56% (inactive),–
CCOc1ccc(C2C(=O)N(C3CCCCC3)CC(=O)N2Cc2ccc(F)cc2)cc1OC (stereo not given),4.99% (inactive),–
COC(=O)Nc1nc2ccc(C(=O)c3ccccc3)cc2[nH]1,7.48% (inactive),–
"Cc1c2oc3c(C)ccc(C(=O)N[C@@H]4C(=O)N[C@H](C(C)C)C(=O)N5CCC[C@H]5C(=O)N(C)CC(=O)N(C)[C@@H](C(C)C)C(=O)O[C@@H]4C)c3nc-2c(C(=O)N[C@@H]2C(=O)N[C@H](C(C)C)C(=O)N3CCC[C@H]3C(=O)N(C)CC(=O)N(C)[C@@H](C(C)C)C(=O)O[C@@H]2C)c(N)c1=O (I: T[dV]P[Sar][NMeV] / II: T[dV]P[Sar][NMeV]; ester I:1-I:C, II:1-II:C; linker I:N-II:N via Actinocin(9to1))",–,inactive
"Cc1c2oc3c(C)ccc(C(=O)N[C@@H]4C(=O)NC(C(C)C)C(=O)N5CCC[C@H]5C(=O)N(C)CC(=O)N(C)C(C(C)C)C(=O)O[C@@H]4C)c3nc-2c(C(=O)N[C@@H]2C(=O)NC(C(C)C)C(=O)N3CCC[C@H]3C(=O)N(C)CC(=O)N(C)C(C(C)C)C(=O)O[C@@H]2C)c(N)c1=O (stereo not given in full) (I: T[ξV]P[Sar][ξNMeV] / II: T[ξV]P[Sar][ξNMeV]; ester I:1-I:C, II:1-II:C; linker I:N-II:N via Actinocin(9to1))",-2.5% (inactive),–
Nc1ncnc2c1ncn2[C@@H]1O[C@H](CSCC[C@H](N)C(=O)O)[C@@H](O)[C@H]1O,-22.3% (inactive),–
O=C1c2c(O)ccc([N+](=O)[O-])c2C(=O)c2c([N+](=O)[O-])ccc(O)c21,–,44.1 µM (active)
CC=CCC(C)C(O)C1C(=O)NC(CC)C(=O)N(C)CC(=O)N(C)C(CC(C)C)C(=O)NC(C(C)C)C(=O)N(C)C(CC(C)C)C(=O)NC(C)C(=O)NC(C)C(=O)N(C)C(CC(C)C)C(=O)N(C)C(CC(C)C)C(=O)N(C)C(C(C)C)C(=O)N1C (stereo not given),7.12% (inactive),–
C[C@H](NC(=O)C(=O)Nc1ccccc1C(C)(C)C)C(=O)N[C@@H](CC(=O)O)C(=O)COc1c(F)c(F)cc(F)c1F,3.42% (inactive),–
Nc1ncnc2c1ncn2[C@@H]1O[C@H](C[C@@H](N)CC[C@H](N)C(=O)O)[C@@H](O)[C@H]1O,-6.57% (inactive),–
Cc1ccccc1CNc1ncnc2c1ncn2C1OC(CO)C(O)C1O (stereo not given),-8.32% (inactive),–
CC1O[C@@H](O[C@@H]2C(O)C[C@H](O[C@@H]3C(O)C[C@@H](OC4CC[C@@]5(C)C6CC(O)[C@@]7(C)C(C8=CC(=O)OC8)CC[C@@]7(O)C6CC[C@@H]5C4)OC3C)OC2C)CC(O)[C@H]1O (stereo not given in full),4.73% (inactive),–
Cn1cnc([N+](=O)[O-])c1Sc1ncnc2nc[nH]c12,–,inactive
CO[C@H]1C[C@H](O[C@@H]2/C(C)=C/C[C@@H]3C[C@@H](C[C@]4(CC[C@H](C)[C@@H](C5CCCCC5)O4)O3)OC(=O)[C@@H]3C=C(C)/C(=N/O)[C@H]4OC/C(=C\C=C\[C@@H]2C)[C@]43O)O[C@@H](C)[C@@H]1O,-35.6% (inactive),–

SMILES,"activity change, negative = inhibition",Potency
COc1c(C)c2c(c(O)c1C/C=C(\C)CCC(=O)O)C(=O)OC2,-3.86% (inactive),–
O=C(Nc1ccc([N+](=O)[O-])cc1Cl)c1cc(Cl)ccc1O,-11.4% (inactive),–
CC[C@@H]1O[C@]2(C=C[C@@H]1C)C[C@H]1C[C@H](CC=C(C)[C@@H](O[C@@H]3C[C@H](OC)[C@H](O[C@@H]4C[C@H](OC)[C@H](O)[C@H](C)O4)[C@H](C)O3)[C@@H](C)C=CC=C3CO[C@@H]4[C@@H](O)C(C)=C[C@@H](C(=O)O1)[C@]34O)O2,-2.55% [at 24 µM] (inactive),–
"Cc1c2oc3c(C)ccc(C(=O)N[C@@H]4C(=O)N[C@@H](C(C)C)C(=O)N5CCC[C@@H]5C(=O)N(C)CC(=O)N(C)[C@@H](C(C)C)C(=O)O[C@H]4C)c3nc-2c(C(=O)N[C@@H]2C(=O)N[C@@H](C(C)C)C(=O)N3CCC[C@@H]3C(=O)N(C)CC(=O)N(C)[C@@H](C(C)C)C(=O)O[C@H]2C)c(N)c1=O (I: [aThr]V[dP][Sar][NMeV] / II: [aThr]V[dP][Sar][NMeV]; ester I:1-I:C, II:1-II:C; linker I:N-II:N via Actinocin(9to1))",-35.3% (inactive),–
Nc1nc(=S)c2[nH]cnc2[nH]1,–,inactive
CN1CCN(C(=O)CCN2C(=O)/C(=C\c3ccccc3F)SC2=S)CC1,9.29% [at 114 µM] (inactive),–
C[S+](CC[C@H](N)C(=O)O)C[C@H]1O[C@@H](n2cnc3c(N)ncnc32)[C@H](O)[C@H]1O (stereo not given in full),-24.3% (inactive),–
CC[C@H](C)[C@H]1O[C@]2(CC[C@@H]1C)C[C@@H]1C[C@@H](C/C=C(\C)[C@@H](O[C@H]3C[C@H](OC)[C@@H](O[C@H]4C[C@H](OC)[C@@H](O)[C@H](C)O4)[C@H](C)O3)[C@@H](C)/C=C/C=C3\CO[C@@H]4[C@H](O)C(C)=C[C@@H](C(=O)O1)[C@]34O)O2,–,inactive
NC(=O)C(=O)O,11.6% (inactive),–
CCCCOc1ccc(C2C(=O)N(C3CCCCC3)CC(=O)N2C2CCCCC2)cc1 (stereo not given),-23.4% (inactive),–
O[C@@H](c1cc(C(F)(F)F)nc2c(C(F)(F)F)cccc12)[C@H]1CCCCN1,11.7% (inactive),–
CC[C@@H](C)[C@H]1O[C@]2(CC[C@H]1C)C[C@@H]1C[C@@H](CC=C(C)[C@@H](O[C@H]3C[C@H](OC)[C@@H](O[C@H]4C[C@H](OC)[C@@H](O)[C@H](C)O4)[C@H](C)O3)[C@@H](C)C=CC=C3CO[C@@H]4[C@H](O)C(C)=C[C@@H](C(=O)O1)[C@]34O)O2,1.01% (inactive),–
C[C@H]1O[C@@H](O[C@H]2[C@@H](O)C[C@H](O[C@H]3[C@@H](O)C[C@H](O[C@H]4CC[C@@]5(C)[C@H](CC[C@@H]6[C@@H]5C[C@@H](O)[C@]5(C)[C@@H](C7=CC(=O)OC7)CC[C@]65O)C4)O[C@@H]3C)O[C@@H]2C)C[C@H](O)[C@@H]1O,6.73% [at 114 µM] (inactive),–
COc1c2occc2cc2ccc(=O)oc12,–,inactive
O=C1c2cccc3c2[C@@H](CCC3)CN1[C@@H]1CN2CCC1CC2,-3.68% (inactive),–
CCc1nc(N)nc(N)c1-c1ccc(Cl)cc1,–,inactive
N[C@H](C(=O)O)c1ccc(O)cc1,-13.9% (inactive),–
CCOc1ccc(C2C(=O)N(C3CCCCCC3)CC(=O)N2CCc2ccc(Cl)cc2)cc1OC (stereo not given),2.88% (inactive),–
S=c1nc[nH]c2nc[nH]c12,–,inactive
C[C@H]1O[C@@H](O[C@H]2[C@@H](O)C[C@H](O[C@H]3[C@@H](O)C[C@H](O[C@H]4CC[C@]5(C)C6C[C@@H](O)[C@]7(C)[C@@H](C8=CC(=O)OC8)CC[C@]7(O)C6CC[C@@H]5C4)O[C@@H]3C)O[C@@H]2C)C[C@H](O)[C@@H]1O (stereo not given in full),0.817% (inactive),–
